Results from PubChem BioAssay.
A number with no mark means an inactive call.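 How the source made its calls, unless noted: active means NADPH fluorescence slope more negative than the mean of all samples by about 3 SD, 99.7% confidence; inactive means the rest.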

Target: Voltage-gated potassium channel subunit beta-2 (Rattus norvegicus) (UniProt P62483)
Test: inhibitors of rat Kvbeta2 reductase activity – biochemical, NADPH fluorescence, primary screen (AID 622;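 active means fluorescence slope higher than the sample average by over 3 SD, cut at about -0.22 in these data, passing the limit was not always enough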;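 further: slope of raw intensity against log time taken from 70 to 1610 s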)
Details: recombinant KvBeta, 4-cyanobenzaldehyde reduction, at 10 µM, stronger effect = higher value

Voltage-gated potassium channel subunit beta-2 (Rattus norvegicus), sequence (P62483 whole entry, looked up): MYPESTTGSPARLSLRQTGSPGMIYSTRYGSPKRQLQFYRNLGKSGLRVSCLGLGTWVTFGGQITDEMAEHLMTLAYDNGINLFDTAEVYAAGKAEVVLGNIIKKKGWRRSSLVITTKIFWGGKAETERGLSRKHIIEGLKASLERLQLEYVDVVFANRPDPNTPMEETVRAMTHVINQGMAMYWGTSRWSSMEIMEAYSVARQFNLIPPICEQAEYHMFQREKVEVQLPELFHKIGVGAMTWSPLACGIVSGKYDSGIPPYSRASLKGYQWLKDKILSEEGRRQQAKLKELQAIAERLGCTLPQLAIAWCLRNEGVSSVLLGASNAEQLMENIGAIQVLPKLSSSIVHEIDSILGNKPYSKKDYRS

Structure (SMILES)	fluorescence slope
COc1ccc(/C(O)=C2/C(=O)C(=O)N(c3ncccn3)C2c2ccc(OC)c(OC)c2)cc1 (centres undefined)	-0.352
COc1cccc2c(=O)c(SC(F)(F)C(F)C(F)(F)F)c(C)[nH]c12 (centres undefined)	-0.393
COc1ccccc1N(O)C1CC(=O)N(c2ccc(F)cc2)C1=O (centres undefined)	-0.46
CC1CN(C2CCN(S(=O)(=O)c3ccccc3)CC2)CC(C)O1 (centres undefined)	-0.322
CC(C)OC(=O)c1nn2c(C(F)(F)F)cc(-c3ccc(Br)o3)nc2c1Br	-0.29
O=S(=O)(c1ccc(Cl)cc1)N1CCC(N2CCCCCC2)CC1	-0.321
CCCCNC(=O)N1CCOCCOCCN(C(=O)NCCCC)CCOCCOCC1	-0.526
C=CCc1c(C)c(C#N)c2nc3ccccc3n2c1N1CCN(C)CC1	-0.476
COc1ccc(C2=Nn3c(nnc3-c3ccccn3)SC2)cc1	-0.427
COC(=O)c1nn2c(C(F)(F)F)cc(-c3ccc(Br)o3)nc2c1Br	-0.442
Cc1cc(C)nc(N(C#N)CC(=O)N(c2ccccc2)C(C)C)n1	-0.345
CC1(C)CC(N(Cc2ccco2)C(=O)Cc2ccccc2)CCO1 (centres undefined)	-0.485
O=C(c1ccc(=O)oc1)N1CCOCC1	-0.46
CCOC(=O)C1CCCN(c2nc3ccccc3nc2C(C#N)C(=O)OCCOC)C1 (centres undefined)	-0.48
COC(=O)CSc1nc(N)c2c3c(sc2n1)CCCC3	-0.355
Cc1c(C(Nc2ccccn2)c2ccccc2)c(=O)n(-c2ccccc2)n1C (centres undefined)	-0.508
CSc1nc(N)nc(SCC(=O)OC(C)C)c1C#N	-0.371
CCOC(=O)c1c(CNCCN(CC)CC)n(C)c2cc(Br)c(OC)cc12	-0.439
COc1ccc(/C(O)=C2/C(=O)C(=O)N(CCCN(C)C)C2c2ccccc2)cc1OC (centres undefined)	-0.386
Nc1nnc(CSc2ccc(Cl)cc2)s1	-0.369
Fc1ccc2[nH]c3c(N4CCN(C5CCCCC5)CC4)ncnc3c2c1	-0.152
COC(=O)C(NC(C)=O)(Nc1ccccc1)C(=O)OC	-0.532
CN(C)C/C(Cl)=C(\Cl)c1ccccc1	-0.53
Cc1[nH]c2ccc3c(ncn3CCC#N)c2c1C	-0.5

Target: Voltage-gated potassium channel subunit beta-2 (Rattus norvegicus) (UniProt P62483)
Test: enhancers of rat Kvbeta2 NADPH turnover – biochemical, NADPH fluorescence, primary screen (AID 623);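 further: fluorescence intensity change per second fitted from 20 to 320 s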
Details: Recombinant KvBeta, NADPH fluorescence decrease slope, 10 min; at 10 µM; stronger effect = lower value

Structure (SMILES)	NADPH fluorescence slope
N#CC1=C(SCc2ccccc2)NC2=C(C(=O)CCC2)C1c1ccc2c(c1)OCO2 (centres undefined)	-5.3e-05
CC(=O)C1=C(O)C(=O)N(c2cccc(C(=O)O)c2)C1c1ccccc1F (centres undefined)	-4.6e-05
Cc1[nH]nc2cn[nH]c12	-5.7e-05
CCCCOc1ccc(CSC(CC(=O)O)C(=O)O)cc1 (centres undefined)	-0.000104
O=S(=O)(c1ccccc1)N1CCC(N2CCCCCC2)CC1	2.7e-05
COc1cccc(C2/C(=C(\O)c3ccc4c(c3)OCCO4)C(=O)C(=O)N2CCN(C)C)c1 (centres undefined)	-3.2e-05
CC1(C)CC(=O)C(C=NCC(O)c2ccccc2)=C(O)C1 (centres undefined)	-1.9e-05
Cc1ccccc1C(=O)c1ccc2c(c1)n(C)c(=O)n2C	-5.8e-05
COC(=O)C(NC(C)=O)(Nc1ccc(Br)cc1)C(=O)OC	-1.5e-05
CCOC(=O)CSc1nc(N)c(C#N)c(-c2ccc(OC)cc2)c1C#N	-3.8e-05
COc1cccc(/C(O)=C2/C(=O)C(=O)N(CCCN(C)C)C2c2cccc(Cl)c2)c1 (centres undefined)	-5.7e-05
O=C(O)CC(NCc1ccco1)C(=O)OCC1CCCO1 (centres undefined)	-2.3e-05
CNc1oc(-c2ccc(Cl)cc2)nc1C#N	-4.5e-06
O=C(O)CCCC(=O)Nc1ccn(-c2ccccc2)n1	-2.7e-05
CCOC(=O)C1=C(C)N=C2SC(C)C(=O)N2C1c1ccc(OC(C)=O)c(OC)c1 (centres undefined)	-0.000136
CCOc1cccc(-c2nn3c(-c4ccco4)nnc3s2)c1	-0.00014
COc1ccc(/C(O)=C2/C(=O)C(=O)N(c3ncccn3)C2c2ccc(OC)c(OC)c2)cc1 (centres undefined)	-4.6e-05
COc1cccc2c(=O)c(SC(F)(F)C(F)C(F)(F)F)c(C)[nH]c12 (centres undefined)	-3e-05
COc1ccccc1N(O)C1CC(=O)N(c2ccc(F)cc2)C1=O (centres undefined)	-0.000168
CC1CN(C2CCN(S(=O)(=O)c3ccccc3)CC2)CC(C)O1 (centres undefined)	-2.3e-05

Structure (SMILES)	NADPH fluorescence slope
CC(C)OC(=O)c1nn2c(C(F)(F)F)cc(-c3ccc(Br)o3)nc2c1Br	-4.3e-06
O=S(=O)(c1ccc(Cl)cc1)N1CCC(N2CCCCCC2)CC1	6.3e-06
CCCCNC(=O)N1CCOCCOCCN(C(=O)NCCCC)CCOCCOCC1	-2.2e-05
C=CCc1c(C)c(C#N)c2nc3ccccc3n2c1N1CCN(C)CC1	-2e-05
COc1ccc(C2=Nn3c(nnc3-c3ccccn3)SC2)cc1	-0.00018
COC(=O)c1nn2c(C(F)(F)F)cc(-c3ccc(Br)o3)nc2c1Br	-6.2e-05
Cc1cc(C)nc(N(C#N)CC(=O)N(c2ccccc2)C(C)C)n1	-2.8e-05
CC1(C)CC(N(Cc2ccco2)C(=O)Cc2ccccc2)CCO1 (centres undefined)	-3.2e-05
O=C(c1ccc(=O)oc1)N1CCOCC1	-0.000126
CCOC(=O)C1CCCN(c2nc3ccccc3nc2C(C#N)C(=O)OCCOC)C1 (centres undefined)	-4.8e-05
COC(=O)CSc1nc(N)c2c3c(sc2n1)CCCC3	-6.3e-05
Cc1c(C(Nc2ccccn2)c2ccccc2)c(=O)n(-c2ccccc2)n1C (centres undefined)	-9.6e-05
CSc1nc(N)nc(SCC(=O)OC(C)C)c1C#N	5e-05
CCOC(=O)c1c(CNCCN(CC)CC)n(C)c2cc(Br)c(OC)cc12	-8.8e-06
COc1ccc(/C(O)=C2/C(=O)C(=O)N(CCCN(C)C)C2c2ccccc2)cc1OC (centres undefined)	-3.5e-05
Nc1nnc(CSc2ccc(Cl)cc2)s1	-4.8e-05
Fc1ccc2[nH]c3c(N4CCN(C5CCCCC5)CC4)ncnc3c2c1	-1.9e-06
COC(=O)C(NC(C)=O)(Nc1ccccc1)C(=O)OC	-6.4e-05
CN(C)C/C(Cl)=C(\Cl)c1ccccc1	-6.5e-05
Cc1[nH]c2ccc3c(ncn3CCC#N)c2c1C	-3.5e-05
